The record followed here is PMC13494018.

The experiment deals with CD276, Q5ZPR3.
CD276, Q5ZPR3, sequence (Q5ZPR3 whole entry): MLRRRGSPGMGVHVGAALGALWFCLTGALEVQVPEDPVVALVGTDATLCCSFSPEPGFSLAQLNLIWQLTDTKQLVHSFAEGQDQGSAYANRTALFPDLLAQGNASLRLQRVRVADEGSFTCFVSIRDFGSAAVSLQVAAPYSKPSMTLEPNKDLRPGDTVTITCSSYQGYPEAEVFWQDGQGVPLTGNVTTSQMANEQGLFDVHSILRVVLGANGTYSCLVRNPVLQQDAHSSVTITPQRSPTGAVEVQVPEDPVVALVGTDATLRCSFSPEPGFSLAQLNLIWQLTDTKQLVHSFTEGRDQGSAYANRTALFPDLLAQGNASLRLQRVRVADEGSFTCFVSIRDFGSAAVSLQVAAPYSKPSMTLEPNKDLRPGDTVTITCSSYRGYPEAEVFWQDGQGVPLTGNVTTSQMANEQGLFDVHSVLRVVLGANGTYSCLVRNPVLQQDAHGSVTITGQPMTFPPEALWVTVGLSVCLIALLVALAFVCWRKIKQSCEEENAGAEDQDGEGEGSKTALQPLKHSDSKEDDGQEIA

B1: design_614_ef6b398b-10cb-4a07-8087-96dafb4f9c83_2138_dldesign_0_cycle1_af2pred (protein)
chain: SEALRAEAARLANAALALLSRASVAFGNALSPTLATAVDAFLAADREGDAETRLAVARAALAAAEAAVAAAAAAA
With B1, the “binding in a display sort” value was “not found (inactive)”.

B2: design_614_ef6b398b-10cb-4a07-8087-96dafb4f9c83_1766_dldesign_0_cycle1_af2pred (protein)
chain: ARAELEAQLAKAKEAAAQAQAAAAQLAALGGTATAAAITAAAQRALAAAEADLSKAPEALTFLQALLQQAQHQVAQLT
As to B2, the “binding in a display sort” value is “not found (inactive)”.

B3: design_614_ef6b398b-10cb-4a07-8087-96dafb4f9c83_2192_dldesign_0_cycle1_af2pred (protein)
chain: AAAALQAATIALGSLRALAESARRSNAESAKKLAELAEDLAADAKANAAKAAADPAYAAQAKAVAEEAKRALEETKRIAEEKAEA
Turning to B3, the “binding in a display sort” value was “not found (inactive)”.

B4: design_614_ef6b398b-10cb-4a07-8087-96dafb4f9c83_1491_dldesign_0_cycle1_af2pred (protein)
chain: EERLKEILKLIKEAKKALEESPQLAAQKLAEAAELASEFPEIAVAAVRAIAFAPNPERAKEALEEALKLAEEALKK
Turning to B4, the “binding in a display sort” value is “not found (inactive)”.

B5: design_614_ef6b398b-10cb-4a07-8087-96dafb4f9c83_1060_dldesign_0_cycle1_af2pred (protein)
chain: SAVEVLKRSIEAVARQALEAAERLIELDPELGERAREEVERLRAEALAAADADPAEGGALLVELLRLNAEIRRRAEELE
As for B5, the “binding in a display sort” value was “not found (inactive)”.

B6: design_614_ef6b398b-10cb-4a07-8087-96dafb4f9c83_2152_dldesign_0_cycle1_af2pred (protein)
chain: GAAEEERRRHQEAVERAEAAVKELEALAKQLAADPHGAVFAQAMVDQARRALEEAKTGDLETAEEALRVITSNLEMAKAIL
Regarding B6, the “binding in a display sort” value was “not found (inactive)”.

B7: design_615_ab801fab-270b-4f6a-b2b5-83c165df418c_251_dldesign_0_cycle1_af2pred (protein)
chain: AAAAAEAAAVQARGGALLDELKERTSELSPEAVSRASLLLTRGLTYASQPATLAEGRRYVDEAEAIIRSA
Turning to B7, the “binding in a display sort” value was “not found (inactive)”.

B8: design_615_ab801fab-270b-4f6a-b2b5-83c165df418c_153_dldesign_0_cycle1_af2pred (protein)
chain: SAAGEIGAKAIEAMKKAYEYAKLYESGEDEKAKEKAKEAAEKLKELAKEAAKAGAAGARLAKVAKASAENALKIAKE
For B8, the “binding in a display sort” value is “not found (inactive)”.

B9: design_615_ab801fab-270b-4f6a-b2b5-83c165df418c_246_dldesign_0_cycle1_af2pred (protein)
chain: AEREEAALAEAEKALAEAKKLVEAALADPATAATTVGEATALLTAAIERASREVSPERALEVAQEAARIQADGIKALA
Consider B9, for which the “binding in a display sort” value is “not found (inactive)”.

B10: design_614_ef6b398b-10cb-4a07-8087-96dafb4f9c83_822_dldesign_0_cycle1_af2pred (protein)
chain: AEEEKRRAIAEAAMRQFKEIAEGAAATALANPAIADGALASVKALGKNLVEGAKAQSPELGKKAAEVAKEAIEKVEKAAKEAKAA
As to B10, the “binding in a display sort” value is “not found (inactive)”.

B11: design_615_ab801fab-270b-4f6a-b2b5-83c165df418c_597_dldesign_0_cycle1_af2pred (protein)
chain: AAAAEAITKATLAAIEKTAEKIVEAAEKATPEEAKKLAESVKKLAETGVGIATAASPELGKEAKEKAEKLKEKAKEAVKKVKE
For B11, the “binding in a display sort” value is “not found (inactive)”.

B12: design_614_ef6b398b-10cb-4a07-8087-96dafb4f9c83_1258_dldesign_0_cycle1_af2pred (protein)
chain: AEQEKAAQLALNTAKAALKRAKAGSAEEARAAAETAKLAAEAAKVNSTDPAVIKEAEKVAEETKKVAEAK
B12: the “binding in a display sort” value was “not found (inactive)”.

B13: design_614_ef6b398b-10cb-4a07-8087-96dafb4f9c83_1163_dldesign_0_cycle1_af2pred (protein)
chain: EAAREAALALMNEALALLVEETGRDPRLAPALALMSKAVIEMAKDPEKGIELAEKAAEEAKKVDPEVGEKVKKLVEEAKKAVKA
Take B13: the “binding in a display sort” value was “not found (inactive)”.

B14: design_615_ab801fab-270b-4f6a-b2b5-83c165df418c_0_dldesign_0_cycle1_af2pred (protein)
chain: AAAERLAQRLEAARLIAEAAGVPEEVARRVAELVADPATFPEAVALAKAVGGGAMLILAAARSGSLENARKMAEAAA
In the case of B14, the “binding in a display sort” value is “not found (inactive)”.

B15: design_614_ef6b398b-10cb-4a07-8087-96dafb4f9c83_875_dldesign_0_cycle1_af2pred (protein)
chain: AAARARLAAALEVAKVAADLEANAKANPATAALASATATATIKHAAAIVAEVDPAAGAAVAAAATAAEAIAIITAALKAA
Turning to B15, the “binding in a display sort” value was “not found (inactive)”.

B16: design_614_ef6b398b-10cb-4a07-8087-96dafb4f9c83_1883_dldesign_0_cycle1_af2pred (protein)
chain: EEEKKKLEEIKKLLEKAMEEAIKLVAADPEVQKRLKELAEELKKAETAGEAIRVALRAASVAGQVNPEAARVILTAAEEGAKLAK
As to B16, the “binding in a display sort” value is “not found (inactive)”.

B17: design_615_ab801fab-270b-4f6a-b2b5-83c165df418c_650_dldesign_0_cycle1_af2pred (protein)
chain: SSEREVLEAEGREWGRLIAAADAVSPALAAEVARALAEKAVADPGFLYALNVAVATVAREGSPAAAAVARAALAEASKAVIAKL
In the case of B17, the “binding in a display sort” value is “not found (inactive)”.

B18: design_615_ab801fab-270b-4f6a-b2b5-83c165df418c_662_dldesign_0_cycle1_af2pred (protein)
chain: AAAQAKALAAEAKAYIAKAKEAAAAGNLGEAAQLASKALLKAAQAANLDPAFAPVLDEAQATVEAIAAAQAAAA
In the case of B18, the “binding in a display sort” value is “not found (inactive)”.

B19: design_615_ab801fab-270b-4f6a-b2b5-83c165df418c_555_dldesign_0_cycle1_af2pred (protein)
chain: AAAALAAAAAAARAAATAALAETLELAEEAQRLGDSETSLALSRQANRIAGLYIAGVRDPRLAPEAGKRAEELRREAERLYKEAL
As for B19, the “binding in a display sort” value was “not found (inactive)”.
